This passage reports outcome and AC50 results from PubChem BioAssay (EPA / NIEHS).

Read-out in assay [1]: Urokinase-type plasminogen activator receptor (uPAR), PLAUR (gene 5329)
As to the kind of experiment: BSK_4H_uPAR: BioMAP Diversity Plus: 4H Assay for Urokinase-type plasminogen activator receptor (uPAR) Biomarker Activity (AID 2283030). As to conditions: primary human endothelial cells (HUVEC); actives raise or lower the signal. In short, it runs like this: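 Endpoint derived via bidirectional curve fitting against DMSO baseline; readout was ELISA detection of uPAR on umbilical vein endothelial cells at 24 h post-treatment, with SRB-stained parallel cultures assessing cytotoxicity.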

Read-out in assay [2]: Vascular endothelial growth factor receptor 2 (Homo sapiens) (UniProt P35968)
Description: BSK_4H_VEGFRII: BioMAP Diversity Plus: 4H Assay for Vascular endothelial growth factor receptor 2 (VEGFR2) Biomarker Activity (AID 2283031).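 For AC50: cell-surface VEGFR2 protein level quantified by ELISA.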 As to conditions: primary human endothelial cells (HUVEC); actives raise or lower the signal. The procedure, abridged:
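In this multiplexed HUVEC system, biomarker ELISA was performed after 24 h chemical exposure. Parallel SRB staining (TCA fixation, 560 nm) tracked cytotoxicity; DMSO served as baseline.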

Read-out in assay [3]: Human Leukocyte Antigen - DR isotype (HLADR), HLA-DRA (gene 3122)
As to the kind of experiment: BSK_BE3C_HLADR: BioMAP Diversity Plus: BE3C Assay for Human Leukocyte Antigen - DR isotype (HLADR) Biomarker Activity (AID 2283032). As to conditions: primary human bronchial epithelial cells; actives raise or lower the signal. The procedure, abridged:
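Chemicals are dosed onto BE3C bronchial epithelial cultures of human origin and left 24 h. HLA-DR is then measured by ELISA, and the endpoint is fitted in both directions using DMSO as the activity baseline.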

Read-out in assay [4]: Vascular cell adhesion molecule 1 (VCAM1), VCAM1 (gene 7412)
Description: BSK_4H_VCAM1: BioMAP Diversity Plus: 4H Assay for Vascular cell adhesion molecule 1 (VCAM1) Biomarker Activity (AID 2283033).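 For outcome: cell-surface VCAM-1 protein measured by ELISA.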 As to conditions: primary human endothelial cells (HUVEC); actives raise or lower the signal. In short, it runs like this:
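Chemicals are added to primary human umbilical vein endothelial cells. After 24 h, VCAM-1 levels are measured by ELISA. Values come from bidirectional fitting referenced to DMSO.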

Read-out in assay [5]: Interferon-gamma inducible Protein 10 (IP10), CXCL10 (gene 3627)
As to the kind of experiment: BSK_BE3C_IP10: BioMAP Diversity Plus: BE3C Assay for Interferon-gamma inducible Protein 10 (IP10) Biomarker Activity (AID 2283034). As to conditions: primary human bronchial epithelial cells; actives raise or lower the signal. In short, it runs like this: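 IP-10 quantified by ELISA serves as the endpoint. Cells: primary human bronchial epithelium, read 24 h after compound addition. Activity is derived by bidirectional fitting with DMSO as negative control.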

Read-out in assay [6]: Monokine induced gamma interferon (MIG), CXCL9 (gene 4283)
Description: BSK_BE3C_MIG: BioMAP Diversity Plus: BE3C Assay for Monokine induced gamma interferon (MIG) Biomarker Activity (AID 2283035).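 For outcome: MIG protein measured by ELISA in BE3C cultures after 24 h of dosing.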 As to conditions: primary human bronchial epithelial cells; actives raise or lower the signal. In short, it runs like this: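 hu bronchial epithelial 1° cells, 24 h cpd; MIG by ELISA; bidirectional fit, DMSO = baseline.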

Read-out in assay [7]: urokinase plasminogen activator (uPA), PLAU (gene 5328)
As to the kind of experiment: BSK_BE3C_uPA: BioMAP Diversity Plus: BE3C Assay for urokinase plasminogen activator (uPA) Biomarker Activity (AID 2283038).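 For outcome: uPA protein level quantified by ELISA in cell cultures; uPA read one day after compound addition.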 As to conditions: primary human bronchial epithelial cells; actives raise or lower the signal. In short, it runs like this:
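Using confluent primary human lung bronchial epithelial cultures, we dosed chemicals, waited 24 h, then ran a uPA ELISA, fitting bidirectionally against DMSO.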

Read-out in assay [8]: Urokinase-type plasminogen activator receptor (uPAR), PLAUR (gene 5329)
As to the kind of experiment: BSK_BE3C_uPAR: BioMAP Diversity Plus: BE3C Assay for Urokinase-type plasminogen activator receptor (uPAR) Biomarker Activity (AID 2283039).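 For outcome: uPAR protein level measured by ELISA on the cells; cells exposed to compound for one day before measurement.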 As to conditions: primary human bronchial epithelial cells; actives raise or lower the signal. In short, it runs like this:
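Steps: dose human primary bronchial epithelial cells, incubate 24 h, measure uPAR by ELISA, then fit gain- or loss-of-signal response bidirectionally relative to DMSO.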

Read-out in assay [9]: Transforming growth factor beta 1 (TGFb1), TGFB1 (gene 7040)
As to the kind of experiment: BSK_BE3C_TGFb1: BioMAP Diversity Plus: BE3C Assay for Transforming growth factor beta 1 (TGFb1) Biomarker Activity (AID 2283036;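 for outcome: TGF-b1 protein level measured by ELISA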). As to conditions: primary human bronchial epithelial cells; actives raise or lower the signal. The procedure, abridged:
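Bronchial epithelial primary cells are treated with test chemical, then TGF-b1 is quantified by ELISA after 24 hours. Values derive from bidirectional fitting against DMSO, with cytotoxicity checked by SRB staining in parallel cultures.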

Read-out in assay [10]: Plasminogen activator inhibitor-1 (PAI1), SERPINE1 (gene 5054)
As to the kind of experiment: BSK_BE3C_PAI1: BioMAP Diversity Plus: BE3C Assay for Plasminogen activator inhibitor-1 (PAI1) Biomarker Activity (AID 2283037). As to conditions: primary human bronchial epithelial cells; actives raise or lower the signal. The procedure, abridged:
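Values derive from bidirectional fitting against DMSO baseline of PAI-1 levels, measured by ELISA in human bronchial epithelial cells 24 h after compound addition.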

In general, AC50 refers to the midpoint of the concentration-response curve, whichever way the signal moves.

“And” between values parts separate entries of the source, which are not always exact repeats. Equal values may be shown once. The source holds several records for some structures; these can differ, active in one and inactive in another. The source made the active and inactive calls. Rule for the calls: active = hit-call score of the fitted dose curve at least 0.9, where 1 is the maximum; inactive = score below 0.9.

`O=C(O)C(F)(F)OC(F)(F)C(F)(F)OC(F)(F)C(F)(F)OC(F)(F)F`: the result in [1], in [2], in assay [3], in [4], in assay [5] and in assay [6] was inactive. Moreover, the result in assay [7] and in assay [8] was inactive. In addition, the half-maximal activity concentration (AC50) in assay [3] was 9.98 µM (active); in [5] it was 7.49 µM (active).
With `C[C@]12CC[C@H]3C(=CCc4cc(O)ccc43)[C@@H]1CCC2=O`, the outcome in assay [1], in assay [2], in assay [3], in [4], in assay [6] and in assay [9] was inactive. Besides, the result in assay [10], in [7] and in assay [8] was inactive. In addition, in assay [5], the AC50 was 6.48 µM (active).
As for `FC(F)(F)C(F)(F)C(F)(F)C(F)(F)C(F)(F)C(F)(F)CC[Si](Cl)(Cl)Cl`, the result in assay [1], in assay [2], in [3], in assay [4], in [5] and in assay [6] was inactive. Besides, the outcome in assay [10], in [7] and in assay [8] was inactive.
With `CC(C)CCCC(C)CCO` (stereo unspecified), the outcome in assay [1], in [2], in assay [4] and in assay [6] was inactive. The AC50 in [3] was 29.1 µM (active); in [5], 14.4 µM (active); in assay [9] it was 20 µM (active); in [7], 28.6 µM (active); in [8] it was 24.9 µM (active).
Consider `Nc1cc([N+](=O)[O-])cc(Cl)c1O`, for which the outcome in assay [1], in assay [2], in assay [3], in [4], in assay [6] and in assay [9] was inactive. Further, the outcome in assay [7] and in assay [8] was inactive. For the same molecule, in assay [5], the AC50 was 3.97 µM (active).
As to `C=CC(=O)OCC(F)(F)C(F)(F)C(F)(F)COC(=O)C=C`, the AC50 in assay [1] was 49.9 µM (active) and 758 nM (active); in assay [2], 53.8 µM (active); in assay [3], 34.2 µM (active) and 21.4 µM (active); in [4], 19.1 µM (active) and 14 µM (active); in assay [5], 46.7 µM (active) and 35.5 µM (active); in [6], 51.8 µM (active) and 49.1 µM (active). The AC50 in assay [7] was 20.6 µM (active) and 27.4 µM (active); in assay [8], 30 µM (active) and 22.8 µM (active). Also, the outcome in assay [2] and in [10] was inactive.
On to `Brc1nc2ccccc2s1`, for which the result in assay [1], in assay [2], in [3], in assay [4], in assay [5] and in [6] was inactive. In addition, the result in [9], in [10], in assay [7] and in assay [8] was inactive.
Consider `O=C=Nc1cccc2c(N=C=O)cccc12`, for which the outcome in assay [1], in assay [2], in [3], in assay [4], in [5] and in assay [6] was inactive. The outcome in assay [9], in [10], in [7] and in [8] was inactive.
As for `Cc1cc(O)c(C(C)(C)C)cc1C(C)(C)C`, the AC50 is 3.28 µM (active) in assay [1]; 5.31 µM (active) in assay [3]; 4.86 µM (active) in assay [4]; 6.09 µM (active) in assay [5]; 11 µM (active) in [6]; 5.2 µM (active) in [9]. Further, the AC50 was 5.51 µM (active) in assay [7] and 5.33 µM (active) in assay [8]. In addition, in [2], the outcome was inactive.
Regarding `C=CC(=O)OCCC(F)(F)C(F)(F)C(F)(F)C(F)(F)F`, the outcome in [1], in [2], in assay [3], in [4], in assay [5] and in assay [6] was inactive. Besides, the outcome in assay [7] and in [8] was inactive. Further, the AC50 in [4] is 21.1 µM (active).
In the case of `CCN(CC)c1ccc(C=O)c(O)c1`, the outcome in assay [1], in assay [2], in assay [3], in assay [4], in assay [5] and in assay [6] was inactive. Moreover, the result in assay [9], in assay [7] and in assay [8] was inactive.
Turning to `O=C1C=CC(=O)N1c1ccc(Cc2ccc(N3C(=O)C=CC3=O)cc2)cc1`, the AC50 is 9.9 µM (active) in assay [1]; 10.6 µM (active) in assay [2]; 2.8 µM (active) in [3]; 9.59 µM (active) in [4]; 2.6 µM (active) in assay [5]; 6.3 µM (active) in assay [6]. For the same molecule, the AC50 was 1.6 µM (active) in assay [9], 3.54 µM (active) in assay [10], 2.62 µM (active) in [7] and 3.31 µM (active) in [8].
Regarding `CCN(CC)c1ccc(C=O)cc1`, the outcome in assay [1], in assay [2], in assay [3], in [4], in assay [5] and in assay [6] was inactive. Moreover, the result in [9], in assay [7] and in assay [8] was inactive.
On to `NS(=O)(=O)C(F)(F)C(F)(F)C(F)(F)C(F)(F)C(F)(F)C(F)(F)F`, for which the result in assay [1], in [2], in [3], in [4], in assay [6] and in [10] was inactive. Further, the outcome in assay [7] and in assay [8] was inactive. In addition, the AC50 was 30 µM (active) in assay [4]; 30 µM (active) and 24.4 µM (active) in assay [5]; 7.32 µM (active) in [10]; 41.8 µM (active) in [8].
For the molecule `CCN(CCO)S(=O)(=O)C(F)(F)C(F)(F)C(F)(F)C(F)(F)C(F)(F)C(F)(F)C(F)(F)C(F)(F)F`, the result in [1], in assay [2], in [4] and in assay [7] was inactive. Besides, the AC50 in assay [3] was 43.7 µM (active) and 27.7 µM (active); in [4], 50.6 µM (active); in assay [5], 35 µM (active) and 14.4 µM (active); in [6], 50.6 µM (active) and 43.2 µM (active); in [10], 30 µM (active) and 15.4 µM (active); in assay [7] it was 47.8 µM (active). For the same molecule, the AC50 in assay [8] was 46.4 µM (active) and 36.9 µM (active).
